Measured values published in PubChem BioAssay AID1159580 (chemical genetic matrix, 2015).
Values joined by “and” are separate entries in the source; they are usually repeats but may differ in a detail not shown here. Identical values can stand only once. About 2,000 (36%) of roughly 5,500 compounds were called active. About 18% were inconclusive and are not listed. Cut-off read from the data, not from the text of the source: active = normalized growth mostly below about 0.91 (no sharp cut-off); inconclusive = no clear call, values can overlap the other calls; inactive = mostly above about 0.92. The list shows a part of the results.

Assay: chemical genetic growth profiling, strain panel (AID 1159580);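 note: tested at 20 µM; growth read once vehicle control cultures reached saturation at 30 °C; 1 = growth at the plate median or of vehicle wells; lower values mean less growth of the strain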
Settings: S. cerevisiae deletion strains, growth OD

Measured: normalized growth

NC(=O)CC[C@@H](N)C(=O)O
inactive: locus YAL021C, strain ccr4, active compounds read low 1.02 | locus YAL026C, strain drs2, active compounds read low 1.05 | locus YAL030W, strain snc1, active compounds read low 1.04 | locus YBL061C, strain skt5, active compounds read low 1.03 | locus YBR009C, strain hhf1, active compounds read low 1.03 | locus YBR021W, strain FUR4, active compounds read low 1.04 | locus YBR023C, strain chs3, active compounds read low 1.03 | locus YBR171W, strain sec66, active compounds read low 1.05 | locus YBR229C, strain ROT2, active compounds read low 1.01 | locus YBR231C, strain swc5, active compounds read low 1.02 | locus YBR279W, strain paf1, active compounds read low 1.02 | locus YCL011C, strain gbp2, active compounds read low 1.02 | locus YCL016C, strain dcc1, active compounds read low 1.02 | locus YCL029C, strain bik1, active compounds read low 1.01 | locus YCL061C, strain MRC1, active compounds read low 1.02 | locus YCL069W, strain vba3, active compounds read low 1.02 | locus YCR088W, strain abp1, active compounds read low 1.03 | locus YDL005C, strain med2, active compounds read low 1.04 | locus YDL035C, strain GPR1, active compounds read low 1.06 | locus YDL040C, strain nat1, active compounds read low 1.02 | locus YDL074C, strain BRE1, active compounds read low 1.09 | locus YDL101C, strain DUN1, active compounds read low 1.02 | locus YDL185W, strain tfp1, active compounds read low 1.01 | locus YDL192W, strain arf1, active compounds read low 1.03 | locus YDR001C, strain nth1, active compounds read low 1.02 | locus YDR069C, strain doa4, active compounds read low 1.03 | locus YDR101C, strain arx1, active compounds read low 1.01 | locus YDR137W, strain rgp1, active compounds read low 1.06 | locus YDR159W, strain sac3, active compounds read low 1.08 | locus YDR162C, strain NBP2, active compounds read low 1.05 | locus YDR195W, strain ref2 1.01 | locus YDR297W, strain sur2, active compounds read low 1.02 | locus YDR318W, strain mcm21, active compounds read low 0.996 | locus YDR334W, strain swr1, active compounds read low 1.03 | locus YDR335W, strain msn5, active compounds read low 1.04 | locus YDR388W, active compounds read low 0.993 | locus YDR392W, strain spt3, active compounds read low 0.937 | locus YDR502C, strain sam2, active compounds read low 1.02 | locus YEL003W, strain gim4, active compounds read low 1.02 | locus YEL037C, strain rad23, active compounds read low 1.03 | locus YEL061C, strain CIN8 (second series), active compounds read low 1.02 | locus YEL061C, strain CIN8, active compounds read low 1.02 | locus YER015W, strain faa2, active compounds read low 1.03 | locus YER016W, strain bim1, active compounds read low 1.02 | locus YER110C, active compounds read low 0.996 | locus YER111C, strain swi4, active compounds read low 1.02 | locus YER155C, strain BEM2 (second series), active compounds read low 0.971 | locus YER155C, strain BEM2, active compounds read low 1.01 | locus YER167W, strain BCK2, active compounds read low 1.02 | locus YFR010W, strain ubp6, active compounds read low 1.05 | locus YGL078C, strain dbp3, active compounds read low 1.03 | locus YGL086W, strain mad1, active compounds read low 1.02 | locus YGL167C, strain pmr1, active compounds read low 1.04 | locus YGL173C, strain kem1, active compounds read low 1.04 | locus YGL227W, strain vid30, active compounds read low 1.02 | locus YGL240W, strain doc1, active compounds read low 1.02 | locus YGL248W, strain PDE1, active compounds read low 1.02 | locus YGL253W, strain hxk2, active compounds read low 1.06 | locus YGR078C, strain PAC10, active compounds read low 1.04 | locus YGR135W, strain pre9, active compounds read low 1.02 | locus YGR252W, strain gcn5, active compounds read low 1.14 | locus YHR013C, strain ard1, active compounds read low 1.07 | locus YHR027C, strain rpn1, active compounds read low 1.04 | locus YHR030C, strain SLT2, active compounds read low 1.02 and 1.05 | locus YHR079C, strain IRE1 (second series), active compounds read low 0.987 | locus YHR079C, strain IRE1, active compounds read low 1.03 | locus YHR094C, strain hxt1, active compounds read low 0.984 | locus YHR129C, strain ARP1, active compounds read low 1.03 | locus YHR142W, strain chs7, active compounds read low 1.05 | locus YHR200W, strain rpn10, active compounds read low 1 | locus YIL066C, strain RNR3, active compounds read low 1.05 | locus YIL073C, strain SPO22, active compounds read low 1.13 | locus YIL125W, strain kgd1, active compounds read low 1.02 | locus YIR030C, strain dcg1, active compounds read low 0.998 | locus YJL092W, strain hpr5, active compounds read low 1.03 | locus YJL095W, strain BCK1 (second series), active compounds read low 1.02 | locus YJL095W, strain BCK1, active compounds read low 1.05 and 1.04 | locus YJL115W, strain asf1, active compounds read low 1.02 | locus YJL129C, strain trk1, active compounds read low 1.07 | locus YJL134W, strain LCB3, active compounds read low 1.01 | locus YJL154C, strain vps35, active compounds read low 1.02 | locus YJL164C, strain tpk1, active compounds read low 1.03 | locus YJL166W, strain qcr8, active compounds read low 1.04 | locus YJL168C, strain set2, active compounds read low 0.989 | locus YJL187C, strain SWE1 (second series), active compounds read low 1.03 | locus YJL187C, strain SWE1, active compounds read low 1.06 | locus YJR043C, strain POL32, active compounds read low 1.04 | locus YJR066W, strain TOR1, active compounds read low 1 | locus YKL009W, strain mrt4, active compounds read low 1.08 | locus YKL068W, active compounds read low 1.02 | locus YKL085W, strain MDH1 (second series), active compounds read low 1.01 | locus YKL085W, strain MDH1, active compounds read low 1.01 | locus YKL160W, strain elf1, active compounds read low 1.02 | locus YKR001C, strain vps1, active compounds read low 1.05 | locus YKR026C, strain gcn3, active compounds read low 1.03 | locus YKR091W, strain srl3, active compounds read low 1.03 | locus YLL001W, strain dnm1, active compounds read low 1 | locus YLL026W, active compounds read low 1.03 | locus YLL041C, strain sdh2, active compounds read low 1.02 | locus YLR027C, strain aat2, active compounds read low 1.02 | locus YLR039C, strain RIC1, active compounds read low 1.11 | locus YLR058C, strain SHM2, active compounds read low 1.02 | locus YLR102C, strain apc9, active compounds read low 0.98 | locus YLR113W, strain HOG1, active compounds read low 1.02 | locus YLR221C, strain rsa3, active compounds read low 1.04 | locus YLR258W, strain gsy2, active compounds read low 1.02 | locus YLR262C, strain YPT6 (second series), active compounds read low 1.05 | locus YLR262C, strain YPT6, active compounds read low 1.1 | locus YLR268W, strain sec22, active compounds read low 1.05 | locus YLR320W, strain mms22, active compounds read low 1.04 | locus YLR330W, strain CHS5, active compounds read low 1.03 | locus YLR342W, strain FKS1 (second series), active compounds read low 1.07 | locus YLR342W, strain FKS1, active compounds read low 1.03 | locus YLR357W, strain rsc2, active compounds read low 1.05 | locus YLR370C, strain arc18, active compounds read low 1.03 | locus YLR371W, strain rom2, active compounds read low 0.993 | locus YLR384C, strain iki3, active compounds read low 1.02 | locus YLR418C, strain cdc73, active compounds read low 1.07 | locus YML016C, strain PPZ1, active compounds read low 1.01 | locus YML032C, strain rad52, active compounds read low 1.02 | locus YML120C, strain ndi1, active compounds read low 1.03 | locus YML124C, strain tub3, active compounds read low 1.01 | locus YMR058W, strain fet3, active compounds read low 1.04 | locus YMR078C, strain ctf18, active compounds read low 0.988 | locus YMR125W, strain sto1, active compounds read low 1.03 | locus YMR129W, active compounds read low 1.02 | locus YMR205C, strain PFK2, active compounds read low 1.04 | locus YMR223W, strain ubp8, active compounds read low 1.02 | locus YMR231W, strain pep5, active compounds read low 1.03 | locus YMR263W, strain SAP30, active compounds read low 1.02 | locus YMR307W, strain GAS1, active compounds read low 1.13 | locus YNL067W, strain RPL9B, active compounds read low 1.03 | locus YNL071W, strain lat1, active compounds read low 1.03 | locus YNL153C, strain GIM3, active compounds read low 1.02 | locus YNL183C, strain NPR1, active compounds read low 1.01 | locus YNL209W, strain ssb2, active compounds read low 1.02 | locus YNL233W, strain BNI4, active compounds read low 1.03 | locus YNL248C, strain rpa49, active compounds read low 1.05 | locus YNL250W, strain rad50, active compounds read low 1.03 | locus YNL271C, strain bni1, active compounds read low 1.02 | locus YNL298W, strain CLA4, active compounds read low 1.02 | locus YNL307C, strain MCK1, active compounds read low 0.995 | locus YNL322C, strain KRE1 (second series), active compounds read low 1.02 | locus YNL322C, strain KRE1, active compounds read low 1.02 | locus YNR049C, strain mso1, active compounds read low 1.04 | locus YNR052C, strain pop2, active compounds read low 1.03 | locus YOL012C, strain htz1 1.02 | locus YOL147C, strain pex11, active compounds read low 1 | locus YOR001W, strain rrp6, active compounds read low 1.04 | locus YOR061W, strain CKA2, active compounds read low 1.02 | locus YOR069W, strain VPS5, active compounds read low 1.01 | locus YOR070C, strain gyp1, active compounds read low 1.01 | locus YOR080W, strain dia2, active compounds read low 1.03 | locus YOR083W, strain WHI5, active compounds read low 1.01 | locus YOR106W, strain vam3, active compounds read low 1.06 | locus YOR136W, strain idh2, active compounds read low 1.02 | locus YOR144C, strain elg1, active compounds read low 1 | locus YOR184W, strain ser1, active compounds read low 1.05 | locus YOR231W, strain MKK1, active compounds read low 1.03 | locus YOR265W, strain rbl2, active compounds read low 1.02 | locus YOR270C, strain vph1, active compounds read low 1.1 | locus YOR290C, strain snf2, active compounds read low 1.03 | locus YOR316C, strain cot1, active compounds read low 0.987 | locus YPL051W, strain arl3, active compounds read low 1 | locus YPL078C, strain atp4, active compounds read low 1.01 | locus YPL106C, strain sse1, active compounds read low 1.01 | locus YPL240C, strain hsp82, active compounds read low 1.02 | locus YPL241C, strain CIN2, active compounds read low 1.01 | locus YPL256C, strain CLN2, active compounds read low 1.05 | locus YPR119W, strain clb2, active compounds read low 0.991 | locus YPR141C, strain kar3, active compounds read low 1.01 | locus YPR163C, strain tif3, active compounds read low 0.99 | locus YPR167C, strain met16, active compounds read low 1 | strain wtn01, active compounds read low 1.06
